Compound activity from PubChem BioAssay.
An excerpt weighted towards active compounds, which were near 2.4% of everything screened.
TsaE inh = qHTS Assay for Inhibitors of YjeE | tRNA threonylcarbamoyladenosine biosynthesis protein TsaE (Escherichia coli (strain … | purified YjeE enzyme, qHTS inhibition assay | Potency, µM | hit rate 0.05% among 71,000 | AID 605, 2007
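Fluorescence polarization of a BODIPY Texas Red–ADP probe (2 uM) bound to purified YjeE (10 uM) was read after 15 min room-temperature incubation with compounds. Loss of polarization marks inhibitors; ADP serves as titrated control.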
DNA Pol III inh = qHTS Assay for Inhibitors of DNA Polymerase III Holoenzyme System. hit rate 0.25% among 71,000. AID 603, 2007. reconstituted DNA polymerase III holoenzyme replication, biochemical. Potency, µM (series often up to 57.1 µM), inactives show at the top dose activity change, negative = inhibition; note: potency is the fitted concentration of half-maximal effect; % is set by controls: 0 for no effect and ±100 for the full control effect
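Reconstituted *E. coli* holoenzyme (0.35 nM Pol III, 1 nM beta, 154 nM SSB, 2 nM primase) was preincubated with compound for 15 min at RT. Synthesis on 1.4 nM ssM13Gori ran 35 min, then was stopped with PicoGreen/EDTA and read as dsDNA fluorescence.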
Tau filament bind = qHTS Assay for Tau Filament Binding. recombinant tau filaments, thioflavin S fluorescence, 15 h; filaments grown with octadecylsulfate alongside compound. AID 596, 2007. hit rate 2% among 71,000. Potency, µM (doses to about 57.1 µM), inactives show at the highest dose activity change, negative = inhibition;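 note: potency is the fitted concentration of half-maximal effect; % is set by controls: 0 for no effect and ±100 for the full control effect; actives lower thioflavin S fluorescence by blocking filaments or displacing dye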
Target sequence (P10636 whole entry, looked up): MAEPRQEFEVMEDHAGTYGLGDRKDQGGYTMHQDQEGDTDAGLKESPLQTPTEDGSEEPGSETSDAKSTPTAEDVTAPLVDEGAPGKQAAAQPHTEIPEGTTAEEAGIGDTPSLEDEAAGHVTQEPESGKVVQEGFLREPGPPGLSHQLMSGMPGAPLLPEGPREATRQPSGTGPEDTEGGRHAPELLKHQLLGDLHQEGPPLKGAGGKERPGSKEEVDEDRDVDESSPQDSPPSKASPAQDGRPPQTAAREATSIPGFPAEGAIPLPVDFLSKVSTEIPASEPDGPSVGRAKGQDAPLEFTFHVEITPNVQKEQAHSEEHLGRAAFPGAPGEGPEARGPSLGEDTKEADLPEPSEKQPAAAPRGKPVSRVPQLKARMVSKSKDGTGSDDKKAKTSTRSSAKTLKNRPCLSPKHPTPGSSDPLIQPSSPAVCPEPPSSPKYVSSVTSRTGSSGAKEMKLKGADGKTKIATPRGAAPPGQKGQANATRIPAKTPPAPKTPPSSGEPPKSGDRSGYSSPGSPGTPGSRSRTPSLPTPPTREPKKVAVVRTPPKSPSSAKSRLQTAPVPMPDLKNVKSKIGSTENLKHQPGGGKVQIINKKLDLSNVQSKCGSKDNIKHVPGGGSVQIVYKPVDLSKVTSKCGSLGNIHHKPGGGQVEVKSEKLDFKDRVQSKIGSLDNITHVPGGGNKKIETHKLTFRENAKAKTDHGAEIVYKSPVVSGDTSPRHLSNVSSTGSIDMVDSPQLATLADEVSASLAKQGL
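Assay mix: 1 uM His-tagged tau, 30 uM sodium octadecylsulfate, thioflavine S dye in HEPES/NaCl/DTT buffer. Compound is added prior to the inducer. Fluorescence after 15 h at 37 C.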
BRCT PPI red = qHTS Assay for Inhibitors of BRCT-Phosphoprotein Interaction (Red Fluorophore); Breast cancer type 1 susceptibility protein (Homo sapiens), P38398; BRCT-phosphopeptide binding, red fluorescence polarization; Potency, µM (top dose mostly 76.9 µM), for the others: at the top dose activity change, negative = inhibition, hits mostly inhibitors; hit rate 0.03% among 75,000; AID 892, 2007; note: % is set by controls: 0 for no effect and ±100 for the full control effect
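Rhodamine-labelled pBACH1 10-mer (100 nM) bound to BRCT domain (100 nM) at pH 7.3; compounds incubated 12 min room temperature, polarization read. Free peptide defines full inhibition; unlabelled decapeptide titrated as control.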
Hsp90 Hop PPI = qHTS Assay for Disrupters of an Hsp90 Co-Chaperone Interaction; AlphaScreen TPR2A-His6 binding biotin-Hsp90 C-terminal peptide; hit rate 0.44% among 71,000; Potency, µM (series often up to 57 µM), inactives show at the top dose activity change, negative = inhibition; active = well fitted curve in either direction with a large enough effect; inconclusive = small, poorly fitted or top-dose-only effect, or another doubt; note: potency is the fitted concentration of half-maximal effect; % is set by controls: 0 for no effect and ±100 for the full control effect
BRCT PPI green = qHTS Assay for Inhibitors of BRCT-Phosphoprotein Interaction (Green Fluorophore); Breast cancer type 1 susceptibility protein (Homo sapiens), P38398; BRCA1 BRCT-phosphopeptide binding, green fluorescence polarization; Potency, µM (highest dose often 76.9 µM), for the others: at the top dose activity change, negative = inhibition, actives largely listed as inhibitors; hit rate 0.05% among 75,000; AID 875, 2007;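 note: potency is the fitted concentration of half-maximal effect; plate controls were peptide without protein for full effect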
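Fluorescence polarization: His-tagged BRCT (~35 kDa BRCA1 C-terminus, 250 nM) bound to 100 nM fluorescein-labeled phosphorylated 10-aa BACH1 peptide, pH 7.3 phosphate buffer with DTT and Tween 20. Compounds incubated 12 min at room temperature; inhibition read as lowered polarization.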
Tau ThS bind = Tau ThS binding assay. shares compounds with Tau filament bind. recombinant tau filaments, Thioflavin S fluorescence displacement. Potency, µM. hit rate 40% among 60. AID 911, 2007; calls by dose curve
aSyn ThS bind = Alpha-synuclein ThS binding assay | Potency, µM | hit rate 40% among 60 | shares compounds with Tau filament bind | recombinant alpha-synuclein fibrils, ThS fluorescence displacement; calls by dose curve
Abeta ThS bind = Beta amyloid ThS binding assay; AID 956, 2007; shares compounds with Tau filament bind; Potency, µM; hit rate 50% among 60; Abeta1-42 fibrillization, thioflavin S fluorescence, overnight 37 C; calls by dose curve
Starred values were filed as active, the others as inactive; i = inactive; ? = inconclusive; / = not tested or not shown; [ ] = remark or other dose. Unless noted, calls come from the whole dose curve; as a rule, active = well fitted curve in the direction sought with a large enough effect; inconclusive = small, poorly fitted or top-dose-only effect, or another doubt; inactive = no such curve, though single readings can be large; an effect the other way counts as inactive or inconclusive.

SMILES	TsaE inh	DNA Pol III inh	Tau filament bind	BRCT PPI red	Hsp90 Hop PPI	BRCT PPI green	Tau ThS bind	aSyn ThS bind	Abeta ThS bind
CCOc1ccc(C(C)=O)cc1N1C(=O)C2C3C=CC(C3)C2C1=O (configuration not stated)	i	?	-30%	1%	?	-1%	i	i	i
CCCCCCOC(=O)C(C#N)c1nc2ccccc2nc1N1CCN(C)CC1 (configuration not stated)	i	-2%	1µM*	-1%	-20%	0%	2.8µM*	1.8µM*	0.79µM*
O=C1c2ccccc2-c2ccc(NC(=O)[C@H]3CCCC[C@@H]3C(=O)O)cc21	i	-7%[11.4 µM]	-14%[11.4 µM]	-2%[15.4 µM]	-6%[11 µM]	-1%[15.4 µM]	/	/	/
COc1cccc(-c2cc(C(=O)Nc3cnn(Cc4ccc(F)cc4)c3)no2)c1	i	0%	37%	-1%	0%	-1%	/	/	/
O=C(COc1ccccc1O)Nc1ccccc1Cl	i	-6%	-41%	-2%	?	0%	i	i	i
COc1ccc2c(c1)C(=NO)c1cc(OC)ccc1-2	i	-2%	4µM*	-1%	-14%	-3%	?	?	4.1µM*
O=C(O)[C@H]1C[C@H](C(=O)O)N1	i	-7%	-6%	2%	?	-3%	/	/	/
CC(C)c1cc(Nc2cccc(O)c2)cc(C(C)C)c1O	i	-3%	7.9µM*	-5%	?	0%	4.9µM*	3.6µM*	3.5µM*
COc1cc(N[C@@H](C)CCCN)c2ncccc2c1	i	0%[25.6 µM]	5µM*	0%[34.4 µM]	-6%[26 µM]	0%[34.4 µM]	i	i	i
O=C(Nc1ccc(N2CCOCC2)cc1)Nc1ccc2nc(-c3ccco3)c(-c3ccco3)nc2c1	i	-6%	0.79µM*	0%	?	0%	1.2µM*	1.9µM*	1.2µM*
CC(C)=N[C@H](C(=O)O)C(C)(C)S	i	10%[11.4 µM]	5%[11.4 µM]	1%[15.4 µM]	-2%[11 µM]	-2%[15.4 µM]	/	/	/
CCN1c2ccccc2NC2C1C(C(C)=O)C(=O)N2c1ccc(Cl)cc1 (configuration not stated)	i	0%	-29%	1%	-27%	2%	/	/	/
CCC(=O)Nc1ccc2nc(C)n(CC(=O)Nc3ccccc3)c(=O)c2c1	i	-7%	13µM*	0%	-3%	0%	/	/	/
CN1/C(=C/C=N/n2cnnc2)C(C)(C)c2ccccc21	i	-6%	-5%	1%	2%	-1%	/	/	/
O=C1c2c(O)ccc([N+](=O)[O-])c2C(=O)c2c([N+](=O)[O-])ccc(O)c21	i	-29%	0.2µM*	-4%	?	-3%	/	/	/
COc1ccc(-c2cc(C(=O)NCc3cccs3)no2)cc1OC	i	-2%	481%	-1%	-1%	-1%	/	/	/
CCCCCCCCCCCCCCCC(=O)NC[C@@H](COP(=O)([O-])OCC[N+](C)(C)C)OCC	i	-3%	176%	-5%	-13%	-3%	/	/	/
CCC(C)COC(=O)c1ccc(C(=O)O)cc1 (configuration not stated)	i	2%	-45%	-3%	?	-2%	i	i	i
Fc1ccc(CNc2nc(-c3ccco3)cc(C(F)(F)F)n2)cc1	i	-6%	?	-2%	?	17%	/	/	/
CC(=O)c1ccc2c(c1)Nc1ccccc1S2	i	-4%	2µM*	-1%	2%	2%	7.7µM*	6µM*	9µM*
CCCCC#CC1C=CC(OC(C)=O)C(COC(C)=O)O1 (configuration not stated)	/	/	/	-1%[15.4 µM]	/	-3%[15.4 µM]	/	/	/
CCOC(=O)OCC1OC(c2ccccc2)C=CC1Oc1ccc2oc(=O)cc(C)c2c1 (configuration not stated)	/	/	/	3%[15.4 µM]	/	-2%[15.4 µM]	/	/	/
CCCc1cc(C(N)=O)c(NC(=O)c2cc(C)on2)s1	i	0%	32µM*	-2%	-6%	1%	/	/	/
N=c1c(C(=O)NCc2ccc3c(c2)OCO3)cc2c(=O)n3ccccc3nc2n1Cc1cccnc1	i	-11%	?	-2%	-12%	4%	?	7.4µM*	10µM*
Oc1cccc(Nc2ccccc2)c1	i	4%	-14%	-1%	-4%	-2%	/	/	/
O=c1c(-c2cccc(F)c2)nc2cncnc2n1Cc1ccc(F)cc1	i	15%	-21%	1%	-16%	0%	/	/	/
CN(C)c1ccc(N/C=C/C(=O)c2ccc(F)cc2)cc1	i	-1%	3.2µM*	-1%	-23%	34%	1.1µM*	6.2µM*	3.4µM*
CCOc1ccc(CNc2ccc(N3CCCC3)cc2)cc1	i	-7%	5µM*	-3%	?	2%	i	?	4.3µM*
